Results as given in PubChem BioAssay AID1159580 (chemical genetic matrix, 2015).
Screen size: about 5,500 compounds; about 2,000 (36%) were called active. About 18% were inconclusive and are not listed. Rule as the data show it: active = normalized growth mostly below about 0.91 (no sharp cut-off); inconclusive = no clear call, values can overlap the other calls; inactive = mostly above about 0.92. The list shows a part of the results.

Experiment: chemical genetic growth profiling, strain panel (AID 1159580);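 also: tested at 20 µM; growth read once vehicle control cultures reached saturation at 30 °C; 1 = growth at the plate median or of vehicle wells; lower values mean less growth of the strain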
Conditions: growth OD
[1] = S. cerevisiae deletion strains, locus YAL013W, strain DEP1, active compounds read low
[2] = S. cerevisiae deletion strains, locus YBR229C, strain ROT2, active compounds read low
[3] = S. cerevisiae deletion strains, locus YCL061C, strain MRC1, active compounds read low
[4] = S. cerevisiae deletion strains, locus YDL101C, strain DUN1, active compounds read low
[5] = S. cerevisiae deletion strains, locus YDL134C, strain PPH21, active compounds read low
[6] = S. cerevisiae deletion strains, locus YDR150W, strain NUM1, active compounds read low
[7] = S. cerevisiae deletion strains, locus YEL061C, strain CIN8, active compounds read low
[8] = S. cerevisiae deletion strains, locus YGR078C, strain PAC10, active compounds read low
[9] = S. cerevisiae deletion strains, locus YHR030C, strain SLT2, active compounds read low
[10] = S. cerevisiae deletion strains, locus YHR087W, strain rtc3, active compounds read low
[11] = S. cerevisiae deletion strains, locus YJR043C, strain POL32, active compounds read low
[12] = S. cerevisiae deletion strains, locus YJR075W, strain HOC1, active compounds read low
[13] = S. cerevisiae deletion strains, locus YKL190W, strain CNB1, active compounds read low
[14] = S. cerevisiae deletion strains, locus YLR039C, strain RIC1, active compounds read low
[15] = S. cerevisiae deletion strains, locus YLR058C, strain SHM2 (second series), active compounds read low
[16] = S. cerevisiae deletion strains, locus YLR085C, strain ARP6, active compounds read low
[17] = S. cerevisiae deletion strains, locus YLR262C, strain YPT6, active compounds read low
[18] = S. cerevisiae deletion strains, locus YML094W, strain GIM5, active compounds read low
[19] = S. cerevisiae deletion strains, locus YMR219W, strain ESC1, active compounds read low
[20] = S. cerevisiae deletion strains, locus YMR263W, strain SAP30, active compounds read low
[21] = S. cerevisiae deletion strains, locus YMR307W, strain GAS1, active compounds read low
[22] = S. cerevisiae deletion strains, locus YNL153C, strain GIM3, active compounds read low
[23] = S. cerevisiae deletion strains, locus YNL298W, strain CLA4 (second series), active compounds read low
[24] = S. cerevisiae deletion strains, locus YNL322C, strain KRE1, active compounds read low
[25] = S. cerevisiae deletion strains, locus YNR030W, strain Alg12, active compounds read low
[26] = S. cerevisiae deletion strains, locus YOL006C, strain TOP1, active compounds read low
[27] = S. cerevisiae deletion strains, locus YPL055C, strain LGE1, active compounds read low
[28] = S. cerevisiae deletion strains, locus YPL241C, strain CIN2, active compounds read low
[29] = S. cerevisiae deletion strains, locus YPR135W, strain CTF4, active compounds read low
[30] = S. cerevisiae deletion strains, locus YJL187C, strain SWE1, active compounds read low

Measured: normalized growth

c1ccc(-c2ncc3ccccn23)cc1
inactive: [1] 1.01 | [2] 0.988 | [3] 0.985 | [4] 0.975 | [5] 0.967 | [6] 0.974 | [7] 0.989 | [8] 0.998 | [9] 0.843 | [10] 0.999 | [11] 0.99 | [12] 1.03 | [13] 0.996 | [15] 0.991 | [16] 0.9 | [17] 0.926 | [18] 0.936 | [19] 1.01 | [20] 0.971 | [21] 0.711 | [22] 0.979 | [23] 0.95 | [24] 1.01 | [25] 0.981 | [27] 1.03 | [28] 0.928 | [29] 0.753
active: [14] 0.786 | [26] 0.461

O=[N+]([O-])c1cnc2ccccn12
inactive: [1] 1.02 | [2] 1.01 | [4] 1 | [5] 1.03 | [6] 0.964 | [7] 1 | [8] 1.01 | [9] 1.08 | [10] 1.01 | [30] 0.992 | [11] 1.02 | [12] 1.03 | [13] 1.02 | [14] 1.05 | [15] 1.01 | [16] 1.01 | [17] 1.09 | [18] 0.995 | [19] 1.01 | [20] 1.02 | [21] 1.1 | [22] 1.03 | [23] 1.08 | [24] 1.02 | [25] 1.02 | [27] 1.02 | [28] 1.02 | [29] 1.11

CC(=O)OCC(=O)[C@@]1(O)CCC2C3CCC4=CC(=O)C=C[C@]4(C)[C@@]3(Cl)[C@@H](Cl)C[C@@]21C (some centres not stated)
inactive: [9] 0.991 | S. cerevisiae deletion strains, locus YHR079C, strain IRE1, active compounds read low 0.991 | S. cerevisiae deletion strains, locus YJL095W, strain BCK1, active compounds read low 0.968 | S. cerevisiae deletion strains, locus YJR066W, strain TOR1, active compounds read low 0.923 | S. cerevisiae deletion strains, locus YLR113W, strain HOG1, active compounds read low 1.06 | S. cerevisiae deletion strains, locus YNL183C, strain NPR1, active compounds read low 0.916 | S. cerevisiae deletion strains, locus YOR231W, strain MKK1, active compounds read low 0.952 | S. cerevisiae deletion strains, locus YPL256C, strain CLN2, active compounds read low 0.99

Cc1nnsc1C(=O)O/N=C1/CCSc2ccc(F)cc21
inactive: [1] 0.975 | [2] 0.969 | [3] 0.994 | [4] 0.967 | [5] 0.982 | [6] 0.973 | [7] 0.943 | [8] 0.973 | S. cerevisiae deletion strains, locus YGR229C, strain SMI1, active compounds read low 0.983 | [9] 0.775 | [10] 0.966 | [30] 0.996 | [11] 0.984 | [12] 0.994 | [13] 0.98 | [14] 0.848 | [15] 0.985 | [16] 0.856 | [17] 0.878 | [18] 0.932 | [19] 0.988 | [20] 0.989 | S. cerevisiae deletion strains, locus YNL128W, strain TEP1, active compounds read low 1 | [22] 0.971 | [23] 0.973 | [24] 0.979 | [25] 0.945 | [26] 0.981 | [27] 0.956 | [28] 0.997 | [29] 0.874 | S. cerevisiae strains, strain wild type, active compounds read low 0.978
